Laboratory results reported in PubChem BioAssay AID1159580 (chemical genetic matrix, 2015).
Several values for one entry are separate records, joined by “and”; a condition that tells them apart may be missing. Equal entries are not always repeated. The campaign covered roughly 5,500 compounds. About 2,000 (36%) were called active. About 18% were inconclusive and are not listed. No stated cut-off is given here; in the data, active means normalized growth mostly below about 0.91 (no sharp cut-off); inconclusive means no clear call, values can overlap the other calls; inactive means mostly above about 0.92. This is one part of the list.

Experiment: chemical genetic growth profiling, strain panel (AID 1159580);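 further: tested at 20 µM; growth read once vehicle control cultures reached saturation at 30 °C; 1 = growth at the plate median or of vehicle wells; lower values mean less growth of the strain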
Conditions: S. cerevisiae deletion strains, growth OD

Measured: normalized growth

CCOC(=O)OC(C)OC(=O)C1N2C(=O)C(NC(=O)[C@H](N)c3ccccc3)C2SC1(C)C (some centres undefined)
inactive: locus YAL013W, strain DEP1, hits give low values 0.98 | locus YAL021C, strain ccr4, hits give low values 0.986 | locus YAL026C, strain drs2, hits give low values 0.981 | locus YAL030W, strain snc1, hits give low values 0.98 | locus YBL061C, strain skt5, hits give low values 0.978 | locus YBR009C, strain hhf1, hits give low values 0.992 | locus YBR021W, strain FUR4, hits give low values 1.03 | locus YBR023C, strain chs3, hits give low values 0.986 | locus YBR171W, strain sec66, hits give low values 0.968 | locus YBR229C, strain ROT2, hits give low values 0.961 | locus YBR231C, strain swc5, hits give low values 0.987 | locus YBR279W, strain paf1, hits give low values 0.989 | locus YCL011C, strain gbp2, hits give low values 0.965 | locus YCL016C, strain dcc1, hits give low values 0.993 | locus YCL029C, strain bik1, hits give low values 0.988 | locus YCL061C, strain MRC1, hits give low values 0.998 | locus YCL069W, strain vba3, hits give low values 0.998 | locus YCR088W, strain abp1, hits give low values 0.985 | locus YDL005C, strain med2, hits give low values 0.983 | locus YDL035C, strain GPR1, hits give low values 0.984 | locus YDL040C, strain nat1, hits give low values 0.989 | locus YDL074C, strain BRE1, hits give low values 0.917 | locus YDL101C, strain DUN1, hits give low values 0.97 | locus YDL134C, strain PPH21, hits give low values 0.998 | locus YDL185W, strain tfp1, hits give low values 0.975 | locus YDL192W, strain arf1, hits give low values 0.985 | locus YDR001C, strain nth1, hits give low values 0.983 | locus YDR069C, strain doa4, hits give low values 0.993 | locus YDR101C, strain arx1, hits give low values 0.962 | locus YDR137W, strain rgp1, hits give low values 0.994 | locus YDR159W, strain sac3, hits give low values 1 | locus YDR162C, strain NBP2, hits give low values 0.989 | locus YDR195W, strain ref2 0.985 | locus YDR297W, strain sur2, hits give low values 0.977 | locus YDR318W, strain mcm21, hits give low values 0.992 | locus YDR334W, strain swr1, hits give low values 0.943 | locus YDR335W, strain msn5, hits give low values 0.979 | locus YDR388W, hits give low values 0.991 | locus YDR392W, strain spt3, hits give low values 0.946 | locus YDR502C, strain sam2, hits give low values 0.99 | locus YEL003W, strain gim4, hits give low values 0.98 | locus YEL037C, strain rad23, hits give low values 0.987 | locus YEL061C, strain CIN8 (second series), hits give low values 0.984 | locus YEL061C, strain CIN8, hits give low values 0.976 | locus YER015W, strain faa2, hits give low values 0.981 | locus YER016W, strain bim1, hits give low values 0.99 | locus YER110C, hits give low values 0.982 | locus YER111C, strain swi4, hits give low values 0.985 | locus YER155C, strain BEM2 (second series), hits give low values 0.995 | locus YER155C, strain BEM2, hits give low values 0.992 | locus YER167W, strain BCK2, hits give low values 0.997 | locus YFR010W, strain ubp6, hits give low values 0.977 | locus YGL078C, strain dbp3, hits give low values 0.974 | locus YGL086W, strain mad1, hits give low values 0.966 | locus YGL167C, strain pmr1, hits give low values 0.991 | locus YGL173C, strain kem1, hits give low values 0.975 | locus YGL227W, strain vid30, hits give low values 0.993 | locus YGL240W, strain doc1, hits give low values 0.984 | locus YGL248W, strain PDE1, hits give low values 0.969 | locus YGL253W, strain hxk2, hits give low values 0.971 | locus YGR135W, strain pre9, hits give low values 1.04 | locus YGR252W, strain gcn5, hits give low values 0.945 | locus YHR013C, strain ard1, hits give low values 0.967 | locus YHR027C, strain rpn1, hits give low values 0.963 | locus YHR030C, strain SLT2, hits give low values 0.996 and 1.02 | locus YHR079C, strain IRE1 (second series), hits give low values 0.993 | locus YHR079C, strain IRE1, hits give low values 0.98 | locus YHR094C, strain hxt1, hits give low values 0.984 | locus YHR129C, strain ARP1, hits give low values 0.993 | locus YHR142W, strain chs7, hits give low values 0.954 | locus YHR200W, strain rpn10, hits give low values 0.997 | locus YIL066C, strain RNR3, hits give low values 0.944 | locus YIL073C, strain SPO22, hits give low values 0.966 | locus YIL125W, strain kgd1, hits give low values 0.995 | locus YIR030C, strain dcg1, hits give low values 0.986 | locus YJL092W, strain hpr5, hits give low values 0.994 | locus YJL095W, strain BCK1 (second series), hits give low values 0.994 | locus YJL095W, strain BCK1, hits give low values 0.949 and 0.988 | locus YJL115W, strain asf1, hits give low values 0.974 | locus YJL129C, strain trk1, hits give low values 1.01 | locus YJL134W, strain LCB3, hits give low values 0.992 | locus YJL154C, strain vps35, hits give low values 0.989 | locus YJL164C, strain tpk1, hits give low values 0.975 | locus YJL166W, strain qcr8, hits give low values 0.971 | locus YJL168C, strain set2, hits give low values 0.984 | locus YJL187C, strain SWE1 (second series), hits give low values 0.935 | locus YJL187C, strain SWE1, hits give low values 0.989 | locus YJR043C, strain POL32, hits give low values 0.98 | locus YJR066W, strain TOR1, hits give low values 0.966
